E coli growth-1 = bacterial growth inhibition, counter-screen for AddAB inhibitors; E. coli V3065 growth, OD600 absorbance, 18 h; inhibition, % at 11.9 µM; actives 0.27% (n = 330,000); AID 449728;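 active = inhibition above the campaign's mean inhibition across all tested compounds plus 3 SD, cut at about 9.9% in these data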;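 also: uninfected addAB+ strain grown without phage in ampicillin broth; 0% = DMSO wells and 100% = ciprofloxacin 0.95 µg/ml wells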
PfHsp90 set2 = reduces growth (ATP signal) of yeast expressing P. falciparum Hsp90. S. cerevisiae expressing PfHsp90, BacTiter-Glo ATP, 48 h; yeast lacking PDR1 and PDR3 efflux regulators. inhibition, % at 9.4 µM. actives 0.32% (n = 310,000);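 active = every replicate shows inhibition above about 80%, whatever the replicate mean, limit read from the data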;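 also: 0% = DMSO neutral controls and 100% = 20 µM radicicol positive controls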
Tat transport = blocks Tat-dependent protein export in E. coli; E. coli MC4100 TorA-mCherry Tat export, fluorescence; inhibition, % at 10 µM; actives 0.036% (n = 340,000);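 active = mean replicate inhibition at least 50% and at least half of replicates individually reaching 50%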;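 also: exported cargo escapes ClpAP degradation while cytoplasmic cargo is degraded and loses fluorescence; 0% = median of neutral control wells and 100% = median of NaSCN control wells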
phage Ecoli inh = E. coli growth loss with phage present. growth absorbance. inhibition, % at 11.9 µM. actives 0.26% (n = 360,000). AID 651602; in the data active = inhibition above about 11%
AddAB inh = less growth of phage-infected E. coli with AddAB | E. coli expressing H. pylori AddAB, absorbance growth | inhibition, % at 11.9 µM | actives 0.29% (n = 330,000) | AID 435030; in the data active = inhibition above about 12%;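 also: 0% = vehicle wells of infected cells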
E coli growth-2 = inhibitors of Escherichia coli growth; OD600, 23 h; hits give low values; OD600 absorbance (test concentration not listed); actives 0.21% (n = 330,000); AID 1053175;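 active = OD600 absorbance below the run mean of sample wells minus 3.6 SD, in any replicate, cut at about 0.56 in these data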
AddAB conf = growth loss of T4-infected E. coli expressing H. pylori AddAB, confirmed; inhibition, % at 11.9 µM; E. coli V3065 expressing H. pylori AddAB, T4 phage, OD; T4 phage with gene 2 nonsense mutations; AID 488942; shares compounds with AddAB inh; actives 64% (n = 880);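 active = mean inhibition above a set limit taken from the earlier primary screen, cut at about 13% in these data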;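 also: higher means less bacterial growth since AddAB block lets phage replicate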
RecBCD counter = AddAB counter-screen: growth loss of RecBCD+ E. coli infected with mutant T4 phage; inhibition, % at 11.9 µM; AID 488955; E. coli V66 + mutant T4 phage, OD growth; actives 73% (n = 880); shares compounds with AddAB inh;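 active = mean inhibition above the mean of solvent-only control wells plus 3 SD, cut at about 4% in these data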;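 also: optical density read after an 18 h incubation at 37 °C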
Bact viability = reduces bacterial viability, AddAB inhibitor counter-screen; actives 35% (n = 880); shares compounds with AddAB inh; inhibition, % at 11.9 µM; absorbance (AddAB counterscreen); in the data active = inhibition above about 25%
RecBCD conf = confirmation: growth loss of phage-infected RecBCD+ E. coli (RecBCD inhibitor screen) | shares compounds with phage Ecoli inh | E. coli V66 + T4 2- phage, growth OD | inhibition, % at 11.9 µM | actives 45% (n = 890);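 active = mean inhibition over triplicates exceeding the hit threshold derived in the original primary screen, cut at about 11% in these data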
Ecoli viability = inhibits E. coli viability, flagging RecBCD hits as nonselective; actives 29% (n = 890); inhibition, % at 11.9 µM; absorbance (OD) growth; shares compounds with phage Ecoli inh; in the data active = inhibition above about 20%;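 also: E. coli strain V66 grown with compound alone and no phage infection; 0% = bacteria with DMSO vehicle only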
AddAB counter = growth loss of phage-infected AddAB E. coli, RecBCD counter-screen; shares compounds with phage Ecoli inh; E. coli expressing H. pylori AddAB + T4 phage, OD growth; gene 2 mutant T4, recBCD-deleted host; inhibition, % at 11.9 µM; actives 45% (n = 890); AID 651984;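 active = mean inhibition above the solvent-only control wells' mean plus 3 SD, cut at about 22% in these data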;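 also: higher means less bacterial growth from phage killing when AddAB is blocked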
* = called active by the depositor; . = no result given; + = active, no number; ! = not confirmed by another sample. Only some compounds are listed: those with a hit (about 0.69% of all), similar ones and a draw of the others.

SMILES	E coli growth-1	PfHsp90 set2	Tat transport	phage Ecoli inh	AddAB inh	E coli growth-2	RecBCD conf	Ecoli viability	AddAB counter	others
CCN1C[C@]2(COC)C(O)CC(OC)[C@@]34C5C[C@]6(O)C(OC)C(O)[C@@](OC(C)=O)(C5C6OC(=O)c5ccccc5)C(C(OC)C23)C14 (stereo partly drawn)	.	.	.	.	.	0.72	.	.	.
O=C(NC1CCCCC1)C1CC=CC2CCN(Cc3ccccc3)C(=O)C21 (stereo not drawn)	.	.	.	.	.	0.66	.	.	.
Fc1ccc(CNC2CN3CCC2CC3)cc1 (stereo not drawn)	-1	-6	-12	13*	-1	0.69	-5	-4	1
CN(C)[C@@H]1C(=O)C(C(N)=O)=C(O)[C@@]2(O)C(=O)C3=C(O)c4c(O)ccc(Cl)c4[C@@](C)(O)[C@H]3C[C@@H]12	81*	-25	163*	91*	79*	.	97*	102*	100*	AddAB conf=99*;RecBCD counter=95*;Bact viability=99*
C[CH2][Hg][S]c1ccccc1C(=O)O	101*	109*	-126	+	+	0.06*	+	105*	+	AddAB conf=+;RecBCD counter=+;Bact viability=98*
CC(=Cc1ccccc1)CC1=C(C)C2(CC2)[C@@](C)(O)C(O)C1=CCO (stereo partly drawn)	.	.	.	.	.	0.69	.	.	.
CN(C)[C@@H]1C(=O)C(C(N)=O)=C(O)[C@@]2(O)C(=O)C3=C(O)c4c(O)cccc4[C@@](C)(O)[C@H]3[C@H](O)[C@@H]12	-1	3	6	3	1	.	.	.	.
c1ccc2c[n+](CCCCCCCCCC[n+]3ccc4ccccc4c3)ccc2c1	.	.	.	8	.	.	.	.	.
Nc1nonc1C(=O)N/N=C/c1ccc([N+](=O)[O-])o1	8	-22	-16	18*	17*	.	8	5	61*	AddAB conf=99*;RecBCD counter=6.7*;Bact viability=16
Oc1cc(Cl)ccc1Oc1ccc(Cl)cc1Cl	98*	95*	137*	97*	97*	0.046*	99*	100*	99*
CN(C)[C@@H]1C(=O)C(C(N)=O)=C(O)[C@@]2(O)C(=O)C3=C(O)c4c(O)cccc4[C@@](C)(O)C3C[C@@H]12 (stereo partly drawn)	100*	14	147*	102*	94*	.	101*	102*	101*	AddAB conf=101*;RecBCD counter=101*;Bact viability=101*
COC(=O)C1=C(c2cccc(OCc3ccccc3)c2)CC2CCC1N2C(=O)NCCN1CCOCC1 (stereo not drawn)	.	.	.	.	.	0.7	.	.	.
CNS(=O)(=O)c1ccc(N=Cc2c(O)n(-c3ccc(C)cc3)c(=O)[nH]c2=O)cc1	1	0	-7	0	1	0.7	.	.	.
CCc1nnc(NS(=O)(=O)c2ccc(N=Cc3c(O)n(-c4ccc(Cl)cc4)c(=O)[nH]c3=O)cc2)s1	8	-17	-8	12*	9	0.61	4	2	20
COC(=O)C1=C(c2cc3ccccc3s2)CC2CCC1N2C(=O)N1CCCCC1 (stereo not drawn)	.	.	.	.	.	0.73	.	.	.
CC=C1C[N+]2(C)CCC34C(=C(C=O)C1CC32)Nc1ccccc14 (stereo not drawn)	.	.	.	.	.	0.69	.	.	.
C[n+]1ccc(-c2cc[n+](C)cc2)cc1	10*	-22	-5	22*	12	0.66	13*!	13	21*
CCCCCCC[n+]1ccc(-c2cc[n+](CCCCCCC)cc2)cc1	25*	19	-3	19*	31*	0.54	9	13	5	AddAB conf=6;RecBCD counter=19*;Bact viability=10
N/C(=N\[N+](=O)[O-])N/N=C/c1ccc(O)cc1	1	6	0	2	1	.	.	.	.
COC(=O)C1=C(c2cc3ccccc3s2)CC2CCC1N2C(=O)NCc1ccc(C(F)(F)F)cc1 (stereo not drawn)	.	.	.	.	.	0.74	.	.	.
COC(=O)C1=COC(C)C2CN3CCC4(C(=O)Nc5ccccc54)C3CC12 (stereo not drawn)	-2	-8	3	11*	1	0.74	-2	0	2

Source: PubChem BioAssay (several laboratories)
